The text below walks through data of PubChem BioAssay (Tox21).

Assay [1] is described as follows: qHTS assay to identify small molecule antagonists of the glucocorticoid receptor (GR) signaling pathway - cell viability counter screen (AID 720693). Note: nearly all actives have a fitted effect of over 55% in size. Note: potency is the fitted concentration of half-maximal effect. A general note: Quantitative high-throughput screening tests each substance at several concentrations.
Assay [2] is described as follows: qHTS assay for identifying genotoxic compounds that show differential cytotoxicity against isogenic chicken DT40 cell lines with known DNA damage response pathways - wild type cell line (AID 743012). Note: nearly all actives have a fitted effect of over 60% in size. Note: potency is the fitted concentration of half-maximal effect. In short, it runs like this:
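Quantitative HTS on parental DT40 cells: 40 h compound treatment at 37 C/5% CO2, with viability then determined by CellTiter-Glo luminescence. Values serve as the DNA repair-proficient reference for differential cytotoxicity.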

A short description of assay [3]: qHTS assay for identifying genotoxic compounds that show differential cytotoxicity against isogenic chicken DT40 cell lines with known DNA damage response pathways - Rev3 mutant cell line (AID 743014). Note: nearly all actives have a fitted effect of over 55% in size. Note: potency is the fitted concentration of half-maximal effect.
Assay [4] in a line: qHTS assay for identifying genotoxic compounds that show differential cytotoxicity against isogenic chicken DT40 cell lines with known DNA damage response pathways - Rad54/Ku70 mutant cell line (AID 743015). Note: nearly all actives have a fitted effect of over 60% in size. Note: potency is the fitted concentration of half-maximal effect.
Assay [5] can be described thus: qHTS assay to identify small molecule antagonists of the androgen receptor (AR) signaling pathway - cell viability counter screen (AID 743033; note: nearly all actives have a fitted effect of over 45% in size; note: potency is the fitted concentration of half-maximal effect).
The target in assay [6] is Androgen receptor (Homo sapiens) (UniProt P10275). The assay is described as follows: qHTS assay to identify small molecule antagonists of the androgen receptor (AR) signaling pathway (AID 743035; active = well fitted inhibition curve with a large enough effect in the signal ratio in the repeat runs, not every such curve was filed as active; the % refers to the signal ratio). The method, boiled down: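 Cell line: GeneBLAzer AR-UAS-bla GripTite (HEK293). Stimulus: R1881 added after compound. Exposure: 16 h, 37C, 5% CO2. Readout: LiveBLAzer B/G FRET fluorescence after 2 h at room temperature.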

For assay [7] the target is unchanged. The assay is described as follows: qHTS assay to identify small molecule agonists of the androgen receptor (AR) signaling pathway (AID 743036; active = well fitted activation curve with a large enough effect in the signal ratio in the repeat runs, with a control signal flat, not every such curve was filed as active; the % refers to the signal ratio). The method, boiled down: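 Reporter line: GeneBLAzer AR-UAS-bla-GripTite (HEK293). Steps: plate cells, 4 h rest, add compounds, 16 h at 37C, add LiveBLAzer B/G substrate, 2 h at RT, read fluorescence.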
For assay [8] the target is unchanged. The assay is described as follows: qHTS assay to identify small molecule agonists of the androgen receptor (AR) signaling pathway using the MDA cell line (AID 743040; note: nearly all actives have a fitted effect of over 20% in size). Particulars: MDA-kb2 AR-luc cells, MMTV luciferase, 16 h; activity change: at 70.3 µM (top of the series), stronger effect = higher value. In short, it runs like this:
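Luminescence from ONE-Glo, read after 30 min at room temperature, reflects MMTV-driven luciferase in MDA-kb2 cells (AR- and GR-responsive). Treatment lasted 16 h at 37C, 0% CO2.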

Assay [9] can be described thus: qHTS assay to identify small molecule antagonists of the androgen receptor (AR) signaling pathway using the MDA cell line - cell viability counter screen (AID 743041; note: nearly all actives have a fitted effect of over 45% in size). In short, it runs like this:
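Viability counter screen run alongside the AR antagonist reporter: cells seeded 5 h before compound, R1881 added, 16 h incubation at 37C without CO2, fluorescent CellTiter-Fluor signal quantified.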

For assay [10], the target named is Androgen receptor (Homo sapiens) (UniProt P10275). The assay is described as follows: qHTS assay to identify small molecule antagonists of the androgen receptor (AR) signaling pathway using the MDA cell line (AID 743042; note: nearly all actives have a fitted effect of over 55% in size). The method, boiled down: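 MDA-kb2 cells (human breast carcinoma, stably carrying an MMTV-luciferase reporter responsive to AR and GR) were plated at 3,000 cells/well and preincubated 5 hr at 37C, then given compound plus R1881 agonist for 16 h. ONE-Glo luminescence was read.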

Where “and” joins values, the source holds several entries; their conditions need not be identical. Equal values may be shown once. Results filed as inconclusive are left out. Some structures have more than one record in an assay (separate samples or runs), and their calls can disagree. Calls of active or inactive are those of the source. Unless noted, calls come from the whole dose curve; as a rule, active = well fitted curve in the direction sought with a large enough effect in the repeat runs; inconclusive = weak or mixed curves; inactive = no such curve, though single readings can be large; an effect the other way counts as inactive or inconclusive.

Sequence of Androgen receptor (Homo sapiens) (P10275 whole entry, looked up): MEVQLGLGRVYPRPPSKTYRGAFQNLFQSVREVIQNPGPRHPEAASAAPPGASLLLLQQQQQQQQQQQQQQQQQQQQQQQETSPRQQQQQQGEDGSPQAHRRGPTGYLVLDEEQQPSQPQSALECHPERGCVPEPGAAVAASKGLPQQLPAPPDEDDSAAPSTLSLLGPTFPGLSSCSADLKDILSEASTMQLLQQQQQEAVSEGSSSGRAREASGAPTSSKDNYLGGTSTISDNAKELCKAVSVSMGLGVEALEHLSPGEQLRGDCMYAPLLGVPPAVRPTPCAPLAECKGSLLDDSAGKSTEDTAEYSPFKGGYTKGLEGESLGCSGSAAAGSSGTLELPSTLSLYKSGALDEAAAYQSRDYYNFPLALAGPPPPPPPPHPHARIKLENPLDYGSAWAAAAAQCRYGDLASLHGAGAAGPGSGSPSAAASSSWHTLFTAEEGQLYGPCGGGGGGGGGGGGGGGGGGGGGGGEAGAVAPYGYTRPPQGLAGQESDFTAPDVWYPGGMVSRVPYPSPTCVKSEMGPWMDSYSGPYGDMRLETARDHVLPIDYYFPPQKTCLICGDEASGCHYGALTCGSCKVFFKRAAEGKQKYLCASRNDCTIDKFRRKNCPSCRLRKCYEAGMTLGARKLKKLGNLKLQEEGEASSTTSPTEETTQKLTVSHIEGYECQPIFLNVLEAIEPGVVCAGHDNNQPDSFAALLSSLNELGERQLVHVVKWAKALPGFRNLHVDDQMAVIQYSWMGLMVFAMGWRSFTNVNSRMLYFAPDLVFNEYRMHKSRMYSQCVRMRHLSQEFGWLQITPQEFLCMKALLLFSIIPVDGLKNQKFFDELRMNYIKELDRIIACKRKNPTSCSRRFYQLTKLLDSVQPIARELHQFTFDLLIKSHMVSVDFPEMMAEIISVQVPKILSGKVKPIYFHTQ

`CN(C)N`: the Potency entry in assay [1], in assay [2], in assay [3], in [4], in assay [5] and in [6] was “inactive” throughout. Besides, the Potency entry in assay [7], in [8], in assay [9] and in assay [10] was “inactive” each time.

For the molecule `CCCCC(CC)CO[N+](=O)[O-]` (stereo unspecified), the Potency result in [1], in assay [2], in [3] and in assay [4] was “inactive” each time.

With `COC(=O)Cc1ccccc1`, the Potency entry in assay [1], in [2], in assay [3] and in assay [4] was “inactive” in each case.

As for `Nc1c(Br)cc(Br)c2c1C(=O)c1ccccc1C2=O`, the Potency result in assay [1], in assay [2], in assay [3], in assay [4], in assay [5] and in assay [7] was “inactive” throughout. In addition, the Potency result in assay [8], in [9] and in assay [10] was “inactive” throughout.

In the case of `C=C(Cl)Cl`, the Potency result in assay [1], in assay [2], in assay [3], in assay [4], in assay [5] and in assay [6] was “inactive” each time. The Potency result in [7], in assay [8], in [9] and in [10] was “inactive” each time.

Turning to `CC(C)OC(=O)Cc1ccccc1`, the Potency result in assay [1], in assay [2], in assay [3], in assay [4] and in assay [5] was “inactive” in each case.

As to `Clc1ccc(Cl)c(Cl)c1`, the Potency result in assay [1], in assay [2], in assay [3], in [4] and in assay [5] was “inactive” each time.

For `CCC(C)(C)c1ccc(O)c(C(C)(C)CC)c1`, the Potency was 19.3 µM (active) and 19.5 µM (active) in [1]; 24.3 µM (active) in [2]; 27.3 µM (active) in assay [3]; 53.9 µM (active) and 24.3 µM (active) in assay [4]; 54.4 µM (active) in [5].

`FC(F)OC(F)(F)C(F)Cl` (stereo unspecified): the Potency result in [1], in [2], in [3], in assay [4], in assay [5] and in [6] was “inactive” in each case. The Potency result in [7], in assay [8] and in [10] was “inactive” in each case.

Take `CCOC(=O)NC(O)C(Cl)(Cl)Cl` (stereo unspecified): the Potency result in assay [1], in assay [2], in [3], in [4] and in assay [5] was “inactive” throughout.

On to `C[N+]1(CCF)[C@@H]2CC[C@H]1CC(OC(=O)C(O)(c1ccccc1)c1ccccc1)C2` (stereo partly specified), for which the Potency result in assay [1], in assay [2], in assay [3], in [4] and in [5] was “inactive” in each case.

For the molecule `OCCCl`, the Potency result in assay [1], in [2], in assay [3], in assay [4] and in [5] was “inactive” each time.

Turning to `CNC(=O)Oc1cccc(N=CN(C)C)c1`, the Potency result in assay [1] was “inactive”. For the same molecule, the Potency in assay [2] and in assay [3] was 54.5 µM (active) throughout.

For the molecule `C=CCc1ccccc1O`, the Potency result in assay [1], in assay [2] and in [3] was “inactive” in each case.

For the molecule `CCCC1CCCCN1` (stereo unspecified), the Potency result in assay [1], in [2], in [3] and in [4] was “inactive” in each case.

As for `CN[C@@H](C)[C@H](O)c1ccccc1`, the Potency result in assay [1] and in [2] was “inactive” in each case.

Take `CCOP(=O)(SC(C)CC)N1CCSC1=O` (stereo unspecified): the Potency result in assay [1], in assay [2], in assay [3], in assay [4] and in assay [5] was “inactive” in each case.

Regarding `C[N+](C)(C)CCOC(=O)C(O)(c1ccccc1)c1ccccc1`, the Potency result in assay [1], in [2], in assay [3] and in assay [4] was “inactive” throughout.

Regarding `CC1(C)[C@H](C(=O)O[C@H](C#N)c2cccc(Oc3ccccc3)c2)[C@@H]1C=C(Br)Br`, the Potency result in assay [1], in assay [2], in assay [5], in assay [6], in assay [7] and in assay [8] was “inactive” in each case. Moreover, the Potency result in assay [9] and in [10] was “inactive” in each case. Moreover, the Potency result in [3] is “inactive and 48.6 µM (active)”; in [4], “inactive and 43.3 µM (active)”.

As to `CCCC[P+](CC)(CCCC)CCCC` (tested in a mixture with another compound), the Potency entry in assay [1] and in assay [5] was “inactive” each time. In addition, the figures for the Potency in [2], in assay [3] and in assay [4] were 27.5 µM (active), 17.4 µM (active) and 12.3 µM (active), respectively.

With `CC[N+]1(C)CCCC(OC(=O)C(O)(c2ccccc2)c2ccccc2)C1` (stereo unspecified), the Potency result in assay [1], in [2], in assay [3], in assay [4] and in assay [5] was “inactive” throughout.

For the molecule `COc1ccc(C(=O)c2c(C)n(CCN3CCOCC3)c3ccccc23)cc1`, the Potency entry in assay [1] was “inactive”. Moreover, the Potency in [2] is 26.6 µM (active); in assay [3] it was 26.6 µM (active); in assay [4], 29.8 µM (active).

As for `Cc1nc(N(C)C)nc(OC(=O)N(C)C)c1C`, the Potency result in assay [1], in assay [2], in assay [3], in assay [4] and in [5] was “inactive” throughout.

As to `CN1C[C@H](C(=O)N[C@]2(C)O[C@@]3(O)[C@@H]4CCCN4C(=O)[C@H](Cc4ccccc4)N3C2=O)C=C2c3cccc4[nH]cc(c34)C[C@H]21`, the Potency entry in assay [1] and in assay [5] was “inactive” throughout. In addition, the Potency is 21.1 µM (active) and 48.8 µM (active) and 22.6 µM (active) in assay [2]; 23.7 µM (active) and 27.4 µM (active) and 18 µM (active) in assay [3]; 9.44 µM (active) and 13.7 µM (active) and 10.1 µM (active) in [4].

With `C=CCOCC1CO1` (stereo unspecified), the Potency result in [1], in assay [2], in [3], in assay [4] and in assay [5] was “inactive” each time.

Regarding `O=CC=O`, the Potency entry in [1], in assay [2], in assay [4], in [5], in [6] and in [7] was “inactive” each time. Also, the Potency entry in assay [8], in assay [9] and in [10] was “inactive” throughout. Also, in assay [3], the Potency entry is “inactive and 49.9 µM (active)”.

As to `O=S(=O)(Cl)Cl`, the Potency entry in assay [1], in assay [2], in [3], in assay [4] and in assay [5] was “inactive” each time.

With `O=C1CC[C@@]2(O)[C@H]3Cc4ccc(O)c5c4[C@@]2(CCN3CC2CC2)[C@H]1O5`, the Potency entry in [1], in assay [2], in assay [3], in [4] and in assay [5] was “inactive” each time.

Turning to `O=C(NCNC(=O)NC1C(=O)NC(=O)N1CO)NC1C(=O)NC(=O)N1CO` (stereo unspecified), the Potency entry in assay [1], in [2], in assay [3], in assay [4], in assay [5] and in assay [6] was “inactive” in each case. The Potency entry in assay [7], in assay [8], in [9] and in [10] was “inactive” each time.

Take `COCc1cnc(C2=NC(C)(C(C)C)C(=O)N2)c(C(=O)O)c1` (stereo unspecified): the Potency entry in assay [1], in assay [2], in assay [3], in assay [4], in assay [5] and in [6] was “inactive” in each case. In addition, the Potency entry in [7], in [8], in [9] and in assay [10] was “inactive” in each case.
